From PubChem BioAssay AID2284195 (EPA ToxCast)
Activity calls are given as the source filed them. Rule for the calls: active = hit-call score of the fitted dose curve at least 0.9, where 1 is the maximum; inactive = score below 0.9.

Molecular target: Retinoic acid receptor alpha (Homo sapiens) (UniProt P10276)
Test: ERF_TW_NR_hRARa: Eurofins (ERF) Nuclear Receptor (NR) Radioligand Binding LeadHunter Assay for human Retinoic Acid Receptor alpha (RARa) Agonism
Experimental: ERF_TW_NR_hRARa is a biochemical, single-readout assay that uses extracted gene-proteins in a cell-free assay. Measurements were taken 2 hour after chemical dosing in a 96-well plate. See RARalpha Human retinoic acid NHR Binding (Agonist Radioligand) Assay, Panlabs.ERF_TW_NR_hRARa is an assay component calculated from the ERF_TW_NR_hRARa assay. It is designed to measure radioligand binding using a type of binding reporter as detected by scintillation counting with radiometry technology.Data from the assay component ERF_TW_NR_hRARa was analyzed at the assay endpoint, ERF_TW_NR_hRARa, in the positive analysis fitting direction relative to DMSO as the negative control and baseline of activity. Using a type of binding reporter, gain-of-signal activity can be used to understand changes in radioligand binding as they relate to gene RARA. To generalize the intended target to other relatable targets, this assay endpoint is annotated to the nuclear receptor intended target family, where the subfamily is retinoic acid receptor.
Human recombinant RARalpha-LBD expressed in insect cells are used in modified Tris-HCl buffer pH 7.4. A 0.025 ug aliquot is incubated with 3 nM [3H]9-cis-Retinoic acid and 1 ug Anti-GST antibody for 2 hours at 4C. Non-specific binding is estimated in the presence of 1 uM 9-cis-retinoic acid. Receptors are counted to determine [3H]9-cis-Retinoic acid specifically bound. […]

Retinoic acid receptor alpha (Homo sapiens), sequence (P10276 whole entry, looked up): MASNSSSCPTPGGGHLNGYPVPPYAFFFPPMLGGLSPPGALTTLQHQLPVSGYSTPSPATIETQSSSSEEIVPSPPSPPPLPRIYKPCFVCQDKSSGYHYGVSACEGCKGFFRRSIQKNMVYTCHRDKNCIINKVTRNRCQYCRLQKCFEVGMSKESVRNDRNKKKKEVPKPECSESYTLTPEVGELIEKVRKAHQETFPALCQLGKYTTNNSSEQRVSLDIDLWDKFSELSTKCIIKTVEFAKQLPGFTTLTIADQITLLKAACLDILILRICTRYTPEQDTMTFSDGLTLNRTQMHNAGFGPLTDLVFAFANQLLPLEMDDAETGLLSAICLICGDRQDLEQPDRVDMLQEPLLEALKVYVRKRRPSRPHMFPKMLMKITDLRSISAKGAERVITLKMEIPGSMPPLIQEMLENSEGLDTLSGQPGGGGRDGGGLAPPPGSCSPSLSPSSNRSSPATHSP

Row | SMILES | AC50
1 | O=C(/C=C/c1ccc(O)cc1)CC(=O)/C=C/c1ccc(O)cc1 | 2240 nM (active)
